Assay results from the supplement of paper PMC8728848.
The entries come from a sample that favours the strongest signals as a whole.

Key:
Assay in all cases: glycan array binding signal (z-score within array); higher = stronger binding
Conditions in all cases: glycan notation: IUPAC condensed, linker removed
[1] = target: Fuc(a1-2)[Gal(a1-3)]Gal(b1-4)Glc
Outline: (§1)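 Glycan array binding is given as a within-array Z-score, which can be read as non-binding when negative. The arrays, 3228 of them, came from the Consortium for Functional Glycomics database and were retained only where the protein sequence was available. Z-scores were averaged across arrays of the same protein sequence at different concentrations or buffers and across linkers.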

[2] = target: Fuc(a1-2)[Gal(a1-3)]Gal(b1-4)GlcNAc
Outline: as §1

[3] = target: Fuc(a1-2)[Gal(a1-3)]Gal(b1-4)GlcNAc(b1-2)Man(a1-3)[Fuc(a1-2)[Gal(a1-3)]Gal(b1-4)GlcNAc(b1-2)Man(a1-6)]Man(b1-4)GlcNAc(b1-4)GlcNAc
Outline: as §1

[4] = target: Fuc(a1-2)[GalNAc(a1-3)]Gal(b1-3)GlcNAc(b1-2)Man(a1-3)[Fuc(a1-2)[GalNAc(a1-3)]Gal(b1-3)GlcNAc(b1-2)Man(a1-6)]Man(b1-4)GlcNAc(b1-4)GlcNAc
Outline: as §1

[5] = target: Fuc(a1-2)[GalNAc(b1-3)]Gal
Outline: as §1

[6] = target: Fuc(a1-3)[Gal(b1-4)]GlcNAc
Outline: as §1

[7] = target: Fuc(a1-3)[Gal3S(b1-4)]GlcNAc6S
Outline: as §1

Gal(a1-3)Gal(b1-3)GlcNAc = target: Gal(a1-3)Gal(b1-3)GlcNAc
Outline: as §1

Gal(a1-4)Gal(b1-4)Glc = target: Gal(a1-4)Gal(b1-4)Glc
Outline: as §1

Gal(a1-6)Glc = target: Gal(a1-6)Glc
Outline: as §1

[8] = target: Gal(b1-3)Gal(b1-4)GlcNAc(b1-2)Man(a1-3)[Gal(b1-3)Gal(b1-4)GlcNAc(b1-2)Man(a1-6)]Man(b1-4)GlcNAc(b1-4)GlcNAc
Outline: as §1

[9] = target: Gal(b1-3)GalNAc(b1-4)Gal(b1-4)Glc
Outline: as §1

[10] = target: Gal(b1-3)GalNAc(b1-4)[Neu5Ac(a2-3)]Gal(b1-4)Glc
Outline: as §1

[11] = target: Gal(b1-3)GlcNAc(b1-2)Man(a1-3)[Gal(b1-3)GlcNAc(b1-2)Man(a1-6)]Man(b1-4)GlcNAc(b1-4)GlcNAc
Outline: as §1

[12] = target: Gal(b1-3)GlcNAc(b1-3)Gal(b1-3)GlcNAc
Outline: as §1

[13] = target: Gal(b1-3)GlcNAc(b1-3)Gal(b1-4)[Fuc(a1-3)]GlcNAc(b1-6)[Gal(b1-3)GlcNAc(b1-3)]Gal(b1-4)Glc
Outline: as §1

Gal(b1-4)Glc = target: Gal(b1-4)Glc
Outline: as §1

[14] = target: Gal(b1-4)GlcNAc(b1-2)[Gal(b1-4)GlcNAc(b1-4)]Man(a1-3)[Gal(b1-4)GlcNAc(b1-2)Man(a1-6)]Man(b1-4)GlcNAc(b1-4)GlcNAc
Outline: as §1

[15] = target: Gal(b1-4)GlcNAc(b1-3)[Gal(b1-4)GlcNAc(b1-6)]GalNAc
Outline: as §1

[16] = target: Gal(b1-4)GlcNAc(b1-6)[Gal(b1-3)]GalNAc
Outline: as §1

[17] = target: Gal3S(b1-4)[Fuc(a1-3)]Glc
Outline: as §1

[18] = target: GalNAc(a1-3)GalNAc(a1-3)Gal(a1-4)Gal(b1-4)GlcNAc
Outline: as §1

[19] = target: GalNAc(b1-3)Gal(a1-6)Gal(b1-4)Glc
Outline: as §1

Glc(b1-6)Glc = target: Glc(b1-6)Glc
Outline: as §1

[20] = target: GlcNAc(a1-4)Gal(b1-4)GalNAc
Outline: as §1

[21] = target: GlcNAc(a1-4)Gal(b1-4)GlcNAc(b1-3)Gal(b1-4)[Fuc(a1-3)]GlcNAc(b1-3)Gal(b1-4)[Fuc(a1-3)]GlcNAc
Outline: as §1

Man(a1-6)Man = target: Man(a1-6)Man
Outline: as §1

Man(b1-4)GlcNAc = target: Man(b1-4)GlcNAc
Outline: as §1

[22] = target: Neu5Ac(a2-3)Gal(b1-3)GlcNAc(b1-3)GalNAc
Outline: as §1

[23] = target: Neu5Ac(a2-3)Gal(b1-4)[Fuc(a1-3)]GlcNAc(b1-3)Gal(b1-4)[Fuc(a1-3)]GlcNAc(b1-3)Gal(b1-4)[Fuc(a1-3)]GlcNAc
Outline: as §1

[24] = target: Neu5Ac(a2-6)Gal(b1-4)GlcNAc(b1-2)Man(a1-3)[Gal(b1-4)GlcNAc(b1-2)Man(a1-6)]Man(b1-4)GlcNAc(b1-4)GlcNAc
Outline: as §1

[25] = target: Neu5Ac(a2-6)Gal(b1-4)GlcNAc(b1-2)Man(a1-6)Man(b1-4)GlcNAc(b1-4)GlcNAc
Outline: as §1

[26] = target: Neu5Ac(a2-6)Gal(b1-4)GlcNAc(b1-2)Man(a1-6)[GlcNAc(b1-2)Man(a1-3)]Man(b1-4)GlcNAc(b1-4)GlcNAc
Outline: as §1

[27] = target: Neu5Ac(a2-8)Neu5Ac(a2-8)Neu5Ac(a2-3)Gal(b1-4)Glc
Outline: as §1

[28] = target: Neu5Ac(a2-8)Neu5Ac(a2-8)Neu5Ac(a2-3)[GalNAc(b1-4)]Gal(b1-4)Glc
Outline: as §1

[29] = target: Neu5Gc(a2-3)Gal(b1-3)GlcNAc
Outline: as §1

B1: SspB (Streptococcus gordonii), P16952 (protein)
chain: MKNKKEVYGFRKSKVAKTLCGAVLGTALIAFADKAVFADEVTETTSTSTVEVATTGNPATNLPEAQGEMSQVAKESQAKAGSKESALPVEVSSADLDKAVADAKSAGVKVVQDETKDKGTATTATDNAQKQDEIKSDYAKQAEEIKTTTEAYKKEVAAHQAETDKINAENKAADDKYQKDLKSHQEEVEKINTANATAKAEYEAKLAQYQKDLATVKKANEDSQQDYQNKLSAYQTELARVQKANAEAKEAYEKAVKENTAKNEALKVENEAIKQRNETAKATYEAAMKQYEADLAAIKKANEDNDADYQAKLAAYQTELARVQKANAEAKEAYDKAVKENTAKNTAIQAENEAIKQRNETAKATYDAAVKKYEADLAAVKQANATNEADYQAKLAAYQTELARVQKANADAKATYEKAVEDNKAKNAAIKAENEEIKQRNAVAKTDYEAKLAKYEADLAKYKKEFAAYTAALAEAESKKKQDGYLSEPRSQSLNFKSEPNAIRTIDSSVHQYGQQELDALVKSWGISPTNPDRKKSRAYSYFNAINSNNTYAKLVLEKDKPVDVTYTGLKNSSFNGKKISKVVYTYTLKETGFNDGTKMTMFASSDPTVTAWYNDYFTSTNINVKVKFYDEEGQLMNLTGGLVNFSSLNRGNGSGAIDKDAIESVRNFNGRYIPISGSSIKIHENNSAYADSSNAEKSLGARWNTSEWDTTSSPNNWYGAIVGEITQSEISFNMASSKSGNIWFAFNSNINAIGVPTKPVAPTAPTQPMYETEKPLEPAPVAPSYENEPTPPVKTPDQPEPSKPEEPTYETEKPLEPAPVAPSYENEPTPPVKTPDQPEPSKPEEPNYETEKPLEPAPVAPSYENEPTPPVKIPDQPEPSKPEEPTYDPLPTPPLAPTPKQLPTPPVVPTVHFHYSSLLAQPQINKEIKNEDGVDIDRTLVAKQSIVKFELKTEALTAGRPKTTSFVLVDPLPTGYKFDLDATKAASTGFDTTYDEASHTVTFKATDETLATYNADLTKPVETLHPTVVGRVLNDGATYTNNFTLTVNDAYGIKSNVVRVTTPGKPNDPDNPNNNYIKPTKVNKNKEGLNIDGKEVLAGSTNYYELTWDLDQYKGDKSSKEAIQNGFYYVDDYPEEALDVRPDLVKVADEKGNQVSGVSVQQYDSLEAAPKKVQDLLKKANITVKGAFQLFSADNPEEFYKQYVATGTSLVITDPMTVKSEFGKTGGKYENKAYQIDFGNGYATEVVVNNVPKITPKKDVTVSLDPTSENLDGQTVQLYQTFNYRLIGGLIPQNHSEELEDYSFVDDYDQAGDQYTGNYKTFSSLNLTMKDGSVIKAGTDLTSQTTAETDATNGIVTVRFKEDFLQKISLDSPFQAETYLQMRRIAIGTFENTYVNTVNKVAYASNTVRTTTPIPRTPDKPTPIPTPKPKDPDKPETPKEPKVPSPKVEDPSAPIPVSVGKELTTLPKTGTNDATYMPYLGLAALVGFLGLGLAKRKED
- glycan array binding signal (z-score) [1]: 0.486
- glycan array binding signal (z-score) [2]: 0.017
- glycan array binding signal (z-score) [3]: 2.31
- glycan array binding signal (z-score) [4]: -0.556
- glycan array binding signal (z-score) [5]: 0.761
- glycan array binding signal (z-score) [6]: -0.041
- glycan array binding signal (z-score) [7]: 0.242
- glycan array binding signal (z-score) (Gal(a1-3)Gal(b1-3)GlcNAc): -0.597
- glycan array binding signal (z-score) (Gal(a1-4)Gal(b1-4)Glc): -1.22
- glycan array binding signal (z-score) (Gal(a1-6)Glc): 0.072
- glycan array binding signal (z-score) [8]: -0.672
- glycan array binding signal (z-score) [9]: 1.1
- glycan array binding signal (z-score) [10]: -1.62
- glycan array binding signal (z-score) [11]: 0.616
- glycan array binding signal (z-score) [12]: -0.283
- glycan array binding signal (z-score) [13]: 1.07
- glycan array binding signal (z-score) (Gal(b1-4)Glc): -0.34
- glycan array binding signal (z-score) [14]: 1.08
- glycan array binding signal (z-score) [15]: 5.73
- glycan array binding signal (z-score) [16]: -1.35
- glycan array binding signal (z-score) [17]: 0.344
- glycan array binding signal (z-score) [18]: 0.985
- glycan array binding signal (z-score) [19]: -0.859
- glycan array binding signal (z-score) (Glc(b1-6)Glc): -1.1
- glycan array binding signal (z-score) [20]: -0.557
- glycan array binding signal (z-score) [21]: 3.03
- glycan array binding signal (z-score) (Man(a1-6)Man): 2.65
- glycan array binding signal (z-score) (Man(b1-4)GlcNAc): -0.696
- glycan array binding signal (z-score) [22]: 0.045
- glycan array binding signal (z-score) [23]: 0.022
- glycan array binding signal (z-score) [24]: 3.2
- glycan array binding signal (z-score) [25]: 1.36
- glycan array binding signal (z-score) [26]: 0.081
- glycan array binding signal (z-score) [27]: 2.25
- glycan array binding signal (z-score) [28]: 2.4
- glycan array binding signal (z-score) [29]: 0.179
